Inconclusive results are not listed. A call without a number means that no potency is given here. The source made the active and inactive calls. The call rests on the fitted dose curve; in most records, active means well fitted inhibition curve with a large enough effect; inconclusive means small, poorly fitted or top-dose-only effect; inactive means flat fitted curve, though single readings scatter.

Experimental findings from PubChem BioAssay (NCATS) are described below.
Potency means the concentration at half of the fitted maximal effect.

The test system of this test is CP203. The test is described as follows: qHTS profiling for inhibitors of Plasmodium falciparum proliferation (AID 504749). Further: nearly all actives have a fitted effect of over 60% in size. The following applies: P. falciparum in erythrocytes, SYBR Green DNA, 72 h; series mostly up to 28.7 µM. From the text:
NIH National Institute of Allergy and Infectious Diseases [NIAID] NIH Chemical Genomics Center [NCGC] MLPCN Grant: None Assay Provider: Xinzhuan Su, NIAID NCGC Assay Overview: Plasmodium falciparum is a virulent malarial parasite that kills 1-2 million people worldwide each year. Transmitted by mosquitoes, the sporozoite form of the parasite enters the blood stream to infect hepatocytes, where they become merozoites that infect red blood cells (erythrocytes). Within erythrocytes, merozoites begin a […] cycle of growth and division, after which the parasite is released to infect new red blood cells. Gametocytes, which form within erythrocytes as well, circulate in the bloodstream and are ingested by the mosquito, thereby completing the life cycle. To profile malarial isolates for differential chemical responses and to identify inhibitors of malarial growth, an assay that measures P. falciparum growth and replication within erythrocytes was employed. This assay uses a DNA binding fluorescent dye (SYBR Green) to detect parasite DNA following cell lysis. Because mature erythrocytes lack DNA, only Plasmodium-derived DNA is detected.
NCGC Assay Protocol Summary: The SYBR Green viability assay was adapted from a method described previously (Plouffe et al., 2008). For screening 3 ul culture medium was dispensed into 1536 well black clear bottom plates (Aurora Biotechnologies) using a Multidrop Combi (Thermo Fisher Scientific Inc.), 23 nL compounds in DMSO were added by a pin tool (Kalypsys), and 5 ul of erythrocytes infected with P. falciparum (0.3% parasitemia, 2.5% hematocrit final concentration) were added. The plates were incubated at 37 C in a humidified incubator in 5% CO2 for 72 h, and 2 ul lysis buffer (20 mM Tris HCl, 10 mM EDTA, 0.16% saponin, 1.6% triton X, 10X SYBR Green I supplied as 10,000X […] by Invitrogen) was added to each well. The plates were mixed for 25 sec with gentle shaking and incubated overnight at room temperature in the dark. The following morning, fluorescence intensity at 485(14) nm excitation and 535(25) nm emission wavelengths was measured on an EnVision (Perkin Elmer) plate reader. Plate reads were normalized relative to the control inhibitor (0.29 uM artemisinin) and vehicle (DMSO) wells present on each plate and then corrected by an algorithm using vehicle-only control plates at the beginning and end of the compound plate stack.
For `OC(Cn1cncn1)(Cn1cncn1)c1ccc(F)cc1F`, the Potency result is “inactive”.

As to `CC1=NN(c2ccccc2)C(=O)C1`, the Potency entry is “inactive”.

As for `COc1cc(NCc2ccc3nc(N)nc(N)c3c2C)cc(OC)c1OC`, the Potency is 4.78 µM (active).

In the case of `CC(N)C12CC3CC(CC(C3)C1)C2` (stereo not given), the Potency is 12 µM (active).

For the molecule `CCn1cc(C(=O)O)c(=O)c2cc(F)c(N3CCNCC3)cc21`, the Potency result was “inactive”.

With `O=c1cc(O)c(Cl)c[nH]1`, the Potency result is “inactive”.

With `C[C@@H](NCCCc1cccc(C(F)(F)F)c1)c1cccc2ccccc12`, the Potency was 10.7 µM (active).

Take `C[C@]12C=CC(=O)C=C1CC[C@@H]1[C@@H]2C(=O)C[C@@]2(C)[C@H]1CC[C@]2(O)C(=O)CO`: the Potency entry was “inactive”.

In the case of `COc1ccc(-c2ccc3cc(C(=O)O)ccc3c2)cc1C12CC3CC(CC(C3)C1)C2`, the Potency result is “inactive”.

Consider `COc1nc(N)nc2c1ncn2[C@@H]1O[C@H](CO)[C@@H](O)[C@@H]1O`, for which the Potency entry was “inactive”.

For the molecule `CC(C)(C#N)c1cc(Cn2cncn2)cc(C(C)(C)C#N)c1`, the Potency entry is “inactive”.

`COc1cc([C@@H]2c3cc4c(cc3[C@H](O)[C@H]3COC(=O)[C@H]23)OCO4)cc(OC)c1OC`: the Potency was 12 µM (active).

With `CCC(C)(C)c1ccc(CC(C)CN2C[C@@H](C)O[C@@H](C)C2)cc1` (stereo not given in full), the Potency result is “inactive”.

With `Cc1cccc(Nc2ccncc2S(=O)(=O)NC(=O)NC(C)C)c1`, the Potency entry is “inactive”.

Take `CC[C@H](NC(C)C)[C@H](O)c1ccc(O)c2[nH]c(=O)ccc12`: the Potency result was “inactive”.

As to `CNC1CCCN(c2c(F)cc3c(=O)c(C(=O)O)cn(C4CC4)c3c2OC)C1` (stereo not given), the Potency entry is “inactive”.

On to `CCc1c2c(nc3ccc(OC(=O)N4CCC(N5CCCCC5)CC4)cc13)-c1cc3c(c(=O)n1C2)COC(=O)[C@]3(O)CC`, for which the Potency result is “inactive”.

Take `Cc1nnc(NS(=O)(=O)c2ccc(N)cc2)s1`: the Potency entry is “inactive”.

As to `CN(C)CCc1c[nH]c2ccc(CS(=O)(=O)N3CCCC3)cc12`, the Potency result is “inactive”.

For `N[C@@H](Cc1ccc(O)c(O)c1)C(=O)O`, the Potency entry was “inactive”.

Regarding `O=NN(CCCl)C(=O)NC1CCCCC1`, the Potency entry is “inactive”.

With `COc1cc(NS(=O)(=O)c2ccc(N)cc2)nc(OC)n1`, the Potency result was “inactive”.

Turning to `Nc1ccc(S(=O)(=O)Nc2ccccn2)cc1`, the Potency entry was “inactive”.

Turning to `Cc1noc(NS(=O)(=O)c2ccc(N)cc2)c1C`, the Potency entry is “inactive”.

Turning to `CCCc1cc(C(N)=S)ccn1`, the Potency entry is “inactive”.

For `CCOC(=O)c1ccc(C#Cc2ccc3c(c2)C(C)(C)CCS3)nc1`, the Potency result is “inactive”.

For `CC(C)OC(=O)C(C(=O)OC(C)C)=C1SC=CS1`, the Potency entry is “inactive”.

Turning to `NC(N)=NC(N)=NCCc1ccccc1`, the Potency result was “inactive”.

For `S=P(N1CC1)(N1CC1)N1CC1`, the Potency result was “inactive”.

For `COc1ccc(C(=O)CC(=O)c2ccc(C(C)(C)C)cc2)cc1`, the Potency entry is “inactive”.

Regarding `CNS(=O)(=O)Cc1ccc2[nH]cc(CCN(C)C)c2c1`, the Potency entry was “inactive”.

Turning to `NC(=O)N1c2ccccc2CC(=O)c2ccccc21`, the Potency result is “inactive”.

Consider `COC(=O)Nc1nc2ccc(Sc3ccccc3)cc2[nH]1`, for which the Potency result was “inactive”.

With `CNNCc1ccc(C(=O)NC(C)C)cc1`, the Potency entry is “inactive”.

Take `O=P(O)(O)C(O)(Cc1cccnc1)P(=O)(O)O`: the Potency entry was “inactive”.

`CCCCOc1ccc(CC(=O)NO)cc1`: the Potency was 3.61 µM (active).

As for `CC1=CC(=O)c2ccccc2C1=O`, the Potency result is “inactive”.

Regarding `COc1ncnc(NS(=O)(=O)c2ccc(N)cc2)c1OC`, the Potency result was “inactive”.

Take `O=C(O)c1cc(=O)[nH]c(=O)[nH]1`: the Potency result is “inactive”.

For `CC(C)NCC(O)c1ccc(NS(C)(=O)=O)cc1` (stereo not given), the Potency entry is “inactive”.
